A selection: hits, their analogues and other compounds. The true share with any hit is near 4.7%.
TRHR agonist = qHTS for Small Molecule Agonists and Allosteric Enhancers of Human TRH Receptor: Primary Screen for Agonists. AID 493084, 2011. TRHR cells, calcium flux fluo-8, FDSS agonist mode. Thyrotropin-releasing hormone receptor (Homo sapiens), P34981. activation, % at 2 µM. 360,000 tested, 0.18% active; further: 0% is about no effect
Target sequence (P34981 whole entry, looked up): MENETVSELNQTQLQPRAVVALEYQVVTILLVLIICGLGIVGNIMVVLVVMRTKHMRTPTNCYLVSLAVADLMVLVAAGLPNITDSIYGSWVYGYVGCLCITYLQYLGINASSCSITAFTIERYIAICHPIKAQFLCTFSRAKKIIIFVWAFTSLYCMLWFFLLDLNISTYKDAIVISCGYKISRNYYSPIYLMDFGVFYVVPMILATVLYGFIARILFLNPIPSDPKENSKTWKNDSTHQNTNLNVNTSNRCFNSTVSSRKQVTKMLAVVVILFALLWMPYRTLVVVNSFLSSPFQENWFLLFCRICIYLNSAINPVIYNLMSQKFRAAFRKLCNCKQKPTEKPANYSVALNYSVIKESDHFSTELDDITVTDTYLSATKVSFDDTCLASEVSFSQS
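TRHR-expressing cells loaded with fluo-8 calcium dye; 23 nL library compound pin-transferred, kinetic FDSS fluorescence (Ex 480/Em 530) recorded about 180 s for agonist-induced calcium release, before a 10 nM TRH EC20 addition for potentiator mode.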
TRHR enhancer = qHTS for Small Molecule Agonists and Allosteric Enhancers of Human TRH Receptor: Primary Screen for Enhancers | Thyrotropin-releasing hormone receptor (Homo sapiens), P34981 | TRHR cells, fluo-8 calcium fluorescence, EC20 TRH enhancement | enhancement, % at 2 µM | 360,000 tested, 0.66% active; in the data active means enhancement above about 30%; further: 0% is about no effect
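Enhancer read-out: after compound pinning and an initial kinetic agonist-mode read, an EC20 of TRH (10 nM final) was injected and fluo-8 calcium signal (Ex 480/Em 530) followed at 1 s/cycle for 100 cycles in TRHR-expressing cells.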
D1 potentiator = Potentiators of Human D1 Dopamine Receptor: qHTS. HEK293 TREx D1 cells, calcium flux, dopamine EC20 potentiation. potentiation, % at 10 µM. 360,000 tested, 0.036% active. AID 504651, 2011; in the data active means potentiation above about 30%; further: 0% is about no effect
D1 antagonist = Antagonist of Human D 1 Dopamine Receptor: qHTS; HEK293 TREx D1 cells, calcium flux, dopamine EC80; active compounds read low; activity change, negative = inhibition, % at 10 µM; 360,000 tested, 3.2% active; in the data active means activity change below about -30%; further: on the % scale 0 is the no-effect control and ±100 the full control effect
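Kinetic fluorescence of a calcium dye serves as the read-out. D1-expressing Hek293 Trex cells, induced overnight at 30 C, are exposed to compound for 180 s before an EC80 dopamine addition, then read 180 s further.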
D1 agonist = Allosteric Agonists of the Human D1 Dopamine Receptor: qHTS | D(1A) dopamine receptor (Homo sapiens), P21728 | activation, % at 2 µM | 360,000 tested, 1% active | HEK293 T-REx D1 cells, calcium flux, agonist mode | AID 504660, 2011; further: 0% is about no effect
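Tetracycline-induced HEK293 TREx D1 cells, force-coupled to calcium signalling, were dye-loaded with a no-wash calcium kit. Compound was pin-added after a 10 s baseline. Fluorescence was read kinetically at 1 cycle/s for 180 s, with calcium rises flagged as agonism.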
Starred values were filed as active, the others as inactive; . = not tested or not shown; ! = repeats disagree. Unless noted, no stated cut-off is given here; in the data, active means activation above about 30%; inactive means the rest.

SMILES	TRHR agonist	TRHR enhancer	D1 potentiator	D1 antagonist	D1 agonist
CCNc1nc2c(c(=O)n(C)c(=O)n2C)n1Cc1ccc(Cl)cc1	-2.2	-0.5	-2.0	-1.8	7.5
CCc1nnc(NC(=O)C2Cc3ccccc3CN2S(=O)(=O)c2ccc(C)cc2)s1 (stereo not drawn)	-0.5	5.1	-7.0	8.4	1.7
COn1c(-c2ccccc2)nc2ccc(Cl)cc21	0.5	4.1	-7.4	-64.9*	3.0
CCc1ccccc1NC(=O)c1ccc(Cn2cc([N+](=O)[O-])cn2)cc1	2.3	1.6	-3.0	-5.4	38.3*
COc1ccc(-c2cc(-c3ccccc3)nc3c2COc2ccc(F)cc2-3)cc1	2.8	8.3	-0.2	21.9	0.1
O=C(/C=C/c1cccs1)Nc1nc(-c2ccccc2)cs1	0.3	-1.1	-9.9	-36.2*	1.0
C/C(=N/Nc1ccnc2cc(Cl)ccc12)c1ccc(O)cc1	-0.1	-0.4	-8.1	-24.7	6.0
Cc1ccc(C)c(NC(=O)N2CCN(C(=O)c3nsc4ccccc34)CC2)c1	-0.2	2.6	-2.0	-5.0	0.9
O=C(Nc1cccs1)Nc1ccc(Br)cc1F	-0.9	20.6	0.6	-31.6*	16.6
COc1ccc(C(=O)NNC(=O)C(=O)NCc2ccccc2)cc1	-0.6	4.4	-3.2	-48.2*	0.8
Cc1csc(NC(=O)CSc2nnc(-c3ccoc3C)o2)n1	-0.6	0.2	-4.7	-6.4	8.8
CCOC(=O)Cc1nnc(NC(=O)C(CC)Sc2nc(C)cc(C)n2)s1 (stereo not drawn)	0.3	-1.8	.	-35.5*	3.5
COc1ccccc1CNC(=O)CCS(=O)(=O)c1ccc2c(c1)oc(=O)n2C	0.2	-7.9	6.0	-0.8	0.7
CN1CC(=O)N(CC(=O)Nc2ccc(Cl)c(C(F)(F)F)c2)c2ccccc2C1=O	0.3	1.8	-4.4	-3.6	2.9
COc1ccc(OCC(O)Cn2c(=N)n(Cc3ccccc3)c3ccccc32)cc1 (stereo not drawn)	0.9	-1.4	-19.7	-46.0*	48.4*
O=C(NCC(c1cccs1)S(=O)(=O)c1cccs1)c1c(F)cccc1F (stereo not drawn)	0.1	-18.9	-1.8	-12.3	1.8
C[C@H]1CN(S(=O)(=O)c2ccc3c(c2)OCCO3)CCN1S(=O)(=O)c1c(F)cccc1F	-1.0	39.3*	-1.5	-13.3	1.4
CCOC(=O)c1c(S(=O)(=O)N(C)C2CCCCC2)c(C)n(C)c1C	-0.4	-0.6	11.1	-13.4	1.3
Cc1nc(N)c(Cc2ccccc2F)c(N)n1	0.4	-2.9	-0.7	-35.3*	4.1
CC(C)c1ccc(OCC(O)CNC(C)c2ccccc2)cc1 (stereo not drawn)	4.5	0.6	11.4	2.0	15.2
CCCn1ncc(OC)c(Cl)c1=O	0.2	1.0	-2.1	-59.4*	-0.8
CCOC(=O)C1=C(COC(=O)c2ccc(OC)c(OC)c2OC)NC(=O)NC1C (stereo not drawn)	-0.7	-5.5	-2.9	-43.7*	10.8
CN(C)c1ccc(/C=C(\C#N)c2nc3ccccc3c(=O)[nH]2)cc1	37.6*	-0.9	5.8	-26.7	96.9*
Cn1nnnc1Sc1ncnc2scc(-c3ccc(S(C)(=O)=O)cc3)c12	-0.7	16.8	1.9	-2.9	6.8
O=C(Nc1ccc(S(=O)(=O)N2CCOCC2)cc1)C1CCCCC1	-0.1	2.6	43.0*	-2.1	5.7
CCN(C(=O)COC(=O)Cc1coc2cc(C)ccc12)c1c(N)n(Cc2ccccc2)c(=O)[nH]c1=O	0.1	-1.1	.	8.1	2.3
COc1ccc(Nc2ncnc3c2cnn3-c2ccc(C)cc2)cc1Cl	0.9	5.9	-3.9	-64.7*	-0.6
Cc1ccc(CNC(=O)c2cc3c(=O)n(Cc4cccnc4)ccc3nc2C)cc1	-0.1	-1.8	-3.9	3.8	1.2
COC(=O)c1cc(=O)n(CCc2ccc(OC)cc2)c(=Nc2ccc(F)c(Cl)c2)s1	-0.5	3.0	-7.9	-59.7*	7.3
